# In PubChem BioAssay AID2540 (Sanford-Burnham Center for Chemical Genomics, 2010):
# Among all 330,000 compounds or so, about 4,100 (1.2%) were called active. This is one part of a sample in which actives are shown more often than they occur. No stated cut-off is given here; in the data, active means inhibition above about 50%; inactive means the rest.
# Target: Sentrin-specific protease 8 (Homo sapiens) (UniProt Q96LD8)
# Assay: SENP8 protease inhibitors, primary screen, biochemical, luminescence (AID 2540)
# Settings: purified SENP8, Z-RLRGG-aminoluciferin cleavage, at 10 µM, active compounds read high
# Chain of Sentrin-specific protease 8 (Homo sapiens) (Q96LD8 whole entry, looked up): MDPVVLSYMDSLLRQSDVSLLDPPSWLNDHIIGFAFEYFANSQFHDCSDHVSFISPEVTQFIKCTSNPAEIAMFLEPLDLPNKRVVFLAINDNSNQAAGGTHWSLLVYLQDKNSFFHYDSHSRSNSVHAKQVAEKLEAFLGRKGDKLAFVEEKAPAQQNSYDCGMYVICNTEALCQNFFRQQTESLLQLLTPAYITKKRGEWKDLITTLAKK
row,Structure (SMILES),inhibition
1,Cc1ccsc1C(=O)N/N=C/c1ccc([N+](=O)[O-])cc1,73.3% (active)
2,Cc1nc(NC(=O)c2ccc3c(c2)OCCO3)ccc1Br,74.8% (active)
3,Cc1noc(C)c1/C=N/Nc1ccc2ccccc2n1,-8.03% (inactive)
4,CC(C)(C)OC(=O)C[C@@H]1C/C=C\C[C@H](CC(=O)N[C@@H](CO)Cc2ccccc2)C(=O)N[C@H](Cc2ccccc2)COC1=O,-7.09% (inactive)
5,CC(C)CN(C(=O)CSc1nncn1C)C1CCS(=O)(=O)C1 (stereo not drawn),-3.63% (inactive)
6,Cc1cccc(NC(=O)Nc2ccc3c(c2)OCO3)n1,13.3% (inactive)
7,CCOCC(=O)Nc1ncc(S(=O)(=O)c2ccc([N+](=O)[O-])cc2)s1,1.6% (inactive)
8,CC(CCc1ccc(O)cc1)NCc1ccc(Cl)cc1Cl (stereo not drawn),-5.92% (inactive)
9,COc1ccc2c(c1)C=CC1(O2)N(CCO)c2ccccc2C1(C)C (stereo not drawn),0.788% (inactive)
10,C[C@H](NC(=O)c1ccccc1Cl)C(=O)OCC(=O)N1CCN(c2ccccc2)CC1,2.29% (inactive)
11,COc1ccc(N(Cc2ccc(N(C)C)cc2)C(=O)c2ccc(S(C)(=O)=O)cc2)cc1,7.56% (inactive)
12,Cn1cc(-c2ccccc2)cc(C#N)c1=O,3.36% (inactive)
13,CCC(C)Cn1c(O)cc2nn(-c3nc4ccccc4s3)c(=O)c-2c1C (stereo not drawn),48% (inactive)
14,O=C1/C(=C/c2cccs2)CCc2ccccc21,96.5% (active)
15,O=C(Cc1ccccc1)NNS(=O)(=O)c1ccc([N+](=O)[O-])cc1,-1.17% (inactive)
16,CCc1ccc(NC(=O)COC(=O)c2cccs2)cc1,11.2% (inactive)
17,CCOC(=O)c1cnc(COc2ccccc2Cl)[nH]c1=O,-10.8% (inactive)
18,CN(CCO)c1ccc(/C=N/Nc2nncc3ccccc23)cc1,94.9% (active)
19,CC1(C)CCSC(/C=C/c2ccccc2)=N1,-3.81% (inactive)
20,Nc1ccc(N=Nc2ccccc2Cl)c(N)n1,72.7% (active)
21,COC(=O)c1ccc(/C=N/N2C(C)CCCC2C)cc1 (stereo not drawn),-6.16% (inactive)

row,Structure (SMILES),inhibition
1,COc1ccc(C(=O)Nc2cc(C)ccc2NC(=O)COc2ccccc2)cc1,-2.67% (inactive)
2,CCc1ccc(NC(=O)CCNS(=O)(=O)c2cccs2)cc1,-0.839% (inactive)
3,C/C(=N\OCC(=O)Nc1ccc(Br)cc1)c1cccs1,-8.52% (inactive)
4,Cc1cccc(NC(=O)c2ccc3ccccc3n2)n1,61.5% (active)
5,COc1cc(/C=C/C(=O)O)cc(S(=O)(=O)Nc2ccccc2C(=O)NCCc2ccccc2)c1OC,0.693% (inactive)
6,CCN1C(=O)c2cccc3c(S(=O)(=O)Nc4ccccc4O)ccc1c23,6.13% (inactive)
7,CNS(=O)(=O)c1ccc(NC(=O)Nc2ccc3c(c2)OCO3)cc1,-9.35% (inactive)
8,c1ccc(-n2nc3ccccc3n2)cc1,-19.2% (inactive)
9,COc1cccc(C(=O)NC(=O)Nc2nc(C)cc(C(F)(F)F)n2)c1,-10.3% (inactive)
10,CCOc1c2ccc(C(=O)NC3CCCc4ccccc43)cc2nn1CC (stereo not drawn),-8.27% (inactive)
11,CCOc1ccc(NC(=S)N2CCC(NC(=O)c3ccccc3)CC2)cc1,-6% (inactive)
12,Cc1ccc2cc(/C=N/Nc3ccc(C(=O)O)cc3)c(Cl)nc2c1,-3.31% (inactive)
13,CC(=O)N1CCC(C(=O)OCc2ccc(Cl)cc2)(c2ccccc2)CC1,-16% (inactive)
14,Cc1ccc(/C(N)=N/OC(=O)COc2ccc(Cl)c(C)c2)cc1,-7.2% (inactive)
15,Cc1c(C(=O)N(C)CCc2cnn(C)c2)oc2c(F)cccc12,3.74% (inactive)
16,Cc1ccccc1NS(=O)(=O)CCCCC(Cl)(Cl)Cl,7.88% (inactive)
17,O=C(NCCc1ccc(Cl)cc1Cl)c1cc([N+](=O)[O-])c[nH]c1=O,4.55% (inactive)
18,O=C(Nc1ccccc1C(F)(F)F)N1CCCC1c1cccnc1 (stereo not drawn),1.35% (inactive)
19,CC(OC(=O)CCCOc1ccccc1)C(=O)Nc1ccc(Cl)cn1 (stereo not drawn),-14.4% (inactive)
20,CCOCCc1nn2c(=O)cc(CSCC(=O)Nc3cccc(C)c3C)nc2s1,-0.564% (inactive)
21,CC12CCC(C(=O)N(CCC#N)CCC#N)(CC1=O)C2(C)C (stereo not drawn),-1.58% (inactive)

row,Structure (SMILES),inhibition
1,CC1(C)CC(N(Cc2ccccc2)C(=O)Cc2ccccc2)CCO1 (stereo not drawn),-3.89% (inactive)
2,CC1(C)C2CC=C(/C=N/NC(=O)c3ccc(Cl)cc3)C1C2 (stereo not drawn),-0.62% (inactive)
3,CS(=O)(=O)Nc1cccc(-c2cn3ccccc3n2)c1,-1.75% (inactive)
4,CCN1CC=C2C(C#N)=C(N)C(C#N)(C#N)[C@H](c3ccoc3)[C@H]2C1,50.7% (active)
5,CCCNC(=O)COc1coc(CN2CCN(Cc3ccccc3)CC2)cc1=O,-2.92% (inactive)
6,Cn1cccc1C(=O)OCC(=O)c1ccc(Br)s1,75.8% (active)
7,CC(=O)N1CC2(C)CN(C(C)=O)CC(C)(C1)C2=O,1.73% (inactive)
8,Cc1ccc(N(C(=O)c2ccc(S(=O)(=O)N(C)C)cc2)C2C=CS(=O)(=O)C2)cc1 (stereo not drawn),-5.23% (inactive)
9,O=C(/C=C/c1ccco1)Nc1ccc(Oc2ccccc2)cc1,58.9% (active)
10,CC(C)CC(=O)NC(=S)Nc1ccc(F)cc1F,3.9% (inactive)
11,O=C(O)c1cccc(N=NN2CCCCCC2)c1,88.8% (active)
12,CCC(C(=O)Nc1ncccn1)(C(F)(F)F)C(F)(F)F,2.16% (inactive)
13,COc1ccccc1NC(=O)C1=C(C)Nc2nc3ccccc3n2C1c1cccs1 (stereo not drawn),-5.43% (inactive)
14,O=C(Oc1ccc(-c2nc(-c3ccccn3)no2)cc1)c1ccccc1,97.3% (active)
15,CC(C)(CSc1nncn1/N=C/c1ccco1)NS(=O)(=O)c1ccc(Cl)cc1,-9.04% (inactive)
16,COC(=O)c1ccc(NC(=O)Nc2ccc(C)cc2)cc1,-16% (inactive)
17,COc1ccc(C(=O)Nc2ccccc2C(=O)N2CCN(c3ccccc3)CC2)cc1,0.756% (inactive)
18,Cc1ccc(Nc2nc(Cl)c(C=O)s2)cc1,67.8% (active)
19,O=C(Nc1cccc2ccccc12)c1onc2c1CCCC2,71.5% (active)
20,O=C(Nc1ccc(N2CCOCC2)cc1)c1cccc(S(=O)(=O)N2CCOCC2)c1,-6.21% (inactive)
21,O=C(CNS(=O)(=O)c1ccc(Br)s1)NCc1ccc2c(c1)OCO2,-11.1% (inactive)
